Screening results as filed in PubChem BioAssay.
In the library only some 2.8% were active in any assay of this set; here they are far more common.
POLI inh = inhibitors of human DNA polymerase iota. Q9UNA4. Pol iota fluorescent replication assay, 10 min. Potency, µM (series often up to 115 µM), hits mostly inhibitors. 390,000 compounds, 1% hits
Target sequence (Q9UNA4 whole entry, looked up): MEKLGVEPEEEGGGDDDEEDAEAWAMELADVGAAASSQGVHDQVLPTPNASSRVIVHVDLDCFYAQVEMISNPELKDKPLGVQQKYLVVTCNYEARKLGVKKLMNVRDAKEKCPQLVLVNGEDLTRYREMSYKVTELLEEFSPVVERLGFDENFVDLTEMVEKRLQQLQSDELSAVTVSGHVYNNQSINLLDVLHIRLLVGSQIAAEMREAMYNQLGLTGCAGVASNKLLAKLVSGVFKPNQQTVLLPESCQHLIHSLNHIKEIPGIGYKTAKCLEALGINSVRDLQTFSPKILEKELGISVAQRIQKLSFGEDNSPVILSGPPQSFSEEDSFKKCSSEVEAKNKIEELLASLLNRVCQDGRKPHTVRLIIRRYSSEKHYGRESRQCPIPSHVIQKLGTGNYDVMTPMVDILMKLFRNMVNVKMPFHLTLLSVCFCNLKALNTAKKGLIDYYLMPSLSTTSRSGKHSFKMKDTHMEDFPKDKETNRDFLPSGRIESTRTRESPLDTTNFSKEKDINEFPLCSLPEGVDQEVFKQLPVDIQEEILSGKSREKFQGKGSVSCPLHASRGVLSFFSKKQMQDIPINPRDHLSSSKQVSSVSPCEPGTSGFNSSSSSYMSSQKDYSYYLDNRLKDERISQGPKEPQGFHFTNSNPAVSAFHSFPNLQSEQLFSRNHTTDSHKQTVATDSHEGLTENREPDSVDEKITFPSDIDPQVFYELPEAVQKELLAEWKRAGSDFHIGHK
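Pol iota at 10 nM preincubated 15 min with compounds at room temperature; reaction started with fluorescent substrate, 50 nM final. Fluorescence read kinetically at 0 and 10 min; buffer-only wells as negative control.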
Pol eta inh = DNA polymerase eta (human) inhibition; Q9Y253; recombinant Pol eta, fluorescent DNA replication assay; Potency, µM (top dose mostly 114 µM), usual class: inhibitors; 390,000 compounds, 1.2% hits; AID 588591
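Pol eta at 10 nM preincubated with compounds 15 min at room temperature; reaction started with fluorescent substrate (50 nM final) and read kinetically at 0 and 10 min.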
Pol beta inh = DNA polymerase beta (human) inhibition; Potency, µM (top dose mostly 114 µM), most hits filed as inhibitors; 340,000 compounds, 1.3% hits; Pol beta primer extension/strand displacement, fluorescence kinetic
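Homogeneous kinetic assay of primer extension and strand displacement by 10 nM Pol beta, preincubated 15 min at room temperature with compound before 50 nM substrate (final) was added. Read at 0 and 10 min; four-parameter Hill fit.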
WRN helicase inh = blocks human WRN helicase; Q14191; WRN helicase unwinding, fluorescent forked duplex, kinetic; Potency, µM (top dose mostly 114 µM), actives largely listed as inhibitors; 360,000 compounds, 0.46% hits; AID 651768; further: nearly all actives have a fitted effect of over 55% in size
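Fluorescence dequenching readout, ex 525 nm/em 598 nm, kinetic mode: forked duplex DNA (100 nM final) with adjacent fluorophore and quencher unwound by WRN (20 nM final) with 2 mM ATP. Compound preincubation 15 min, room temperature.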
PI5P4Ka inh = inhibitors of human PI5P4K alpha | P48426 | PI5P4Kalpha enzyme, ADP-Glo luminescence, 60 min; hits give low values | max response, % | 330,000 compounds, 1.2% hits | AID 652105; active means max response of -50% or lower; inconclusive means between -30% and -50%; inactive means -30% or higher; further: value at the top dose of about 77 µM
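Luminescence from ADP-Glo served as readout of PI5P4Kalpha activity in a qHTS format. Reaction: enzyme, substrate, compound, ATP at 5 microM final, 60 min at RT.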
Pol kappa inh = blocks human DNA polymerase kappa activity | Potency, µM (titrated, usually from 107 µM), usual class: inhibitors | 400,000 compounds, 0.53% hits | purified Pol kappa, fluorescent DNA synthesis assay, 10 min | AID 588579 | Q9UBT6
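Readout: fluorescence, taken kinetically at 0 and 10 min. Conditions: 10 nM Pol kappa, 15 min RT compound preincubation, 50 nM substrate final. Controls: enzyme-free buffer wells.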
Large screens that a line does not name were inactive. Unless noted, the call rests on the fitted dose curve; in most records, active means well fitted curve in the direction sought with a large enough effect; inconclusive means small, poorly fitted or top-dose-only effect, or another doubt; inactive means no such curve, though single readings can be large; an effect the other way counts as inactive or inconclusive.

COc1ccc(S(=O)(=O)n2nc(-c3ccco3)nc2NCc2ccc(N(C)C)cc2)cc1	none (no result: WRN helicase inh, PI5P4Ka inh)
COc1ccccc1C(=O)Nc1nnc(SCc2cc(=O)c3cc(Cl)ccc3[nH]2)s1	Pol beta inh 4µM (no result: WRN helicase inh, PI5P4Ka inh)
Cc1cccc(-n2cnc3c(c2=O)c2nc4ccccc4nc2n3Cc2ccco2)c1	POLI inh inconclusive, Pol eta inh inconclusive, Pol beta inh 40µM
CC(NC(=O)C1C2C=CC(C2)C1C(=O)O)c1ccccc1 (centres undefined)	none
CC(C)(C)c1ccc(C(=O)Nc2sc3c(c2C#N)CCC(C(C)(C)C)C3)cc1 (centres undefined)	none (no result: WRN helicase inh, PI5P4Ka inh)
S=c1ncc2[nH]c(=S)[nH]c2[nH]1	POLI inh inconclusive, WRN helicase inh inconclusive, PI5P4Ka inh -83.7 (no result: Pol beta inh)
COC(=O)N/N=C/c1cc(Br)ccc1O	Pol beta inh 16µM
COc1ccc(Cn2ccnc2SCC(=O)Nc2ccc3c(c2)OCCO3)cc1	none (no result: WRN helicase inh, PI5P4Ka inh)
Cc1cc(=O)c2c(O)c3c(O)cc(O)c4c5c(O)cc(O)c6c(O)c7c(=O)cc(C)c8c1c2c(c34)c(c65)c78	Pol kappa inh 10µM (no result: POLI inh, Pol eta inh, Pol beta inh, WRN helicase inh, PI5P4Ka inh)
COC(=O)C1CCN(CC(=O)Nc2sc3c(c2C#N)CCC3)CC1	Pol eta inh inconclusive, Pol beta inh 40µM
CC(=Nc1ccccc1N)c1c(C)cc(=O)n(O)c1O	none (no result: POLI inh, Pol eta inh, Pol beta inh, WRN helicase inh, PI5P4Ka inh)
O=C(Nc1nc2c(F)cccc2s1)c1ccc([N+](=O)[O-])o1	none
O=C(O)COc1cccc(/C=C2/SC(=S)N(Cc3ccccc3)C2=O)c1	POLI inh inconclusive, Pol eta inh 79µM, Pol beta inh inconclusive, WRN helicase inh inconclusive
Cc1ccc(NC(=O)C2CCCN2S(=O)(=O)c2ccc3nc(-c4ccccc4)[nH]c3c2)cc1F (centres undefined)	POLI inh inconclusive, Pol eta inh 79.4µM, Pol beta inh inconclusive, Pol kappa inh inconclusive (no result: WRN helicase inh, PI5P4Ka inh)
O=C(CCl)N(c1ccccc1)c1c[nH]c2ccccc12	Pol eta inh 14µM
CC(=O)C1=C(c2ccc(Br)cc2)C(=O)c2ccccc2C1=O	POLI inh 3.5µM, WRN helicase inh inconclusive, Pol kappa inh inconclusive
O=c1[nH][nH]c(=S)n1C1CCCCC1	WRN helicase inh 56µM, PI5P4Ka inh -69
CCCOc1ccc(CN(C(=O)c2nc(SC(C)C)ncc2Cl)C2CCS(=O)(=O)C2)cc1 (centres undefined)	Pol beta inh inconclusive (no result: WRN helicase inh, PI5P4Ka inh)
Cc1[nH][nH]c(=O)c1C(c1c(C)[nH][nH]c1=O)c1cn(Cc2ccc(F)cc2)c2ccccc12	POLI inh 2.24µM
CC(=O)Nc1ccc(NS(=O)(=O)c2c(C(=O)N3CCC(C)CC3)c(C)n(C)c2C)cc1	none (no result: WRN helicase inh, PI5P4Ka inh)
Cc1cc(NC(=O)C2CC=CCC2C(=O)O)no1 (centres undefined)	Pol eta inh inconclusive, Pol beta inh 22.4µM
CCOC(=O)N1CCC(N2Cc3cccc(C(=O)NCc4ccc5c(c4)OCO5)c3C2=O)CC1	POLI inh 44.7µM, Pol eta inh inconclusive, Pol beta inh 25.1µM
O=C(O)c1cc(-n2cccc2)ccc1N1CCOCC1	Pol eta inh 50µM, Pol kappa inh inconclusive
CCOC(=O)c1cccc(NC(=O)CCc2c(C)nn(-c3ccc(N4CCCC4)nn3)c2C)c1	none (no result: WRN helicase inh, PI5P4Ka inh)
C#CCOCCOCCOCCNc1nc(N2CCN(C(=O)CCCCCCCCCCNC(=O)[C@H](CCCCN)n3cc(CCO)nn3)CC2)nc(N2CCN(C(=O)CCCCCCCCCCNC(=O)[C@@H]([C@H](C)O)n3cc(C)nn3)CC2)n1	POLI inh inconclusive, Pol eta inh inconclusive, PI5P4Ka inh -84 (no result: Pol beta inh)
Cn1c2ccccc2c2ccc3c(c21)C(=O)C=CC3=O	Pol eta inh inconclusive, WRN helicase inh inconclusive, PI5P4Ka inh -72 (no result: Pol beta inh)
COc1ccc(/C=C2/CCC(CN3CCOCC3)C2=O)cc1 (centres undefined)	POLI inh inconclusive, Pol eta inh inconclusive, WRN helicase inh 14.1µM (no result: Pol beta inh)
O=C(NCCc1ccccc1)c1cc2sccc2n1Cc1ccc(F)cc1	none (no result: WRN helicase inh, PI5P4Ka inh)
Nn1c(SCC(=O)NC2CCCCC2)nnc1C1CC1	Pol beta inh 0.316µM
O=C(O)CSc1cc(C(=O)c2cc(F)ccc2O)cn2c(=O)c3c(-c4ccccc4)csc3nc12	POLI inh inconclusive, Pol eta inh 22.4µM, Pol beta inh inconclusive, PI5P4Ka inh inconclusive, Pol kappa inh inconclusive
CCc1ccccc1Nc1nn2c(=O)c3ccc(C(=O)NCc4ccc(C)cc4)cc3nc2s1	none (no result: WRN helicase inh, PI5P4Ka inh)
COC(=O)CC#N	none (no result: Pol beta inh)
O=C(O)c1ccccc1-c1nc2ccccc2n1-c1ccccc1	none
Nc1ccc(Oc2ncccn2)cc1	POLI inh inconclusive, Pol eta inh 40µM
Cc1[nH][nH]c(=O)c1C(c1c(C)[nH][nH]c1=O)c1cn(Cc2ccc(Cl)c(Cl)c2)c2ccccc12	POLI inh 2.51µM, Pol eta inh inconclusive, PI5P4Ka inh inconclusive
O=c1[nH]c(/C=C/c2cccc3ccccc23)nc2ccccc12	none
COCc1cc(/C=N\NC(=O)Cc2ccc(OC)cc2)ccc1OC	none
COc1ccc(C(=O)/C(=C\c2ccco2)N2C=CC=CC2=C(C#N)C#N)cc1	POLI inh inconclusive, Pol eta inh inconclusive, WRN helicase inh inconclusive
CC(C(=O)Nc1ccccc1)n1nnc2sc3c(c2c1=O)CCCC3 (centres undefined)	POLI inh inconclusive (no result: Pol eta inh, WRN helicase inh, PI5P4Ka inh)
C#CCOCCOCCOCCNc1nc(N2CCN(C(=O)CCCCCCCCCCNC(=O)[C@@H]([C@H](C)O)n3cc(C)nn3)CC2)nc(N2CCN(C(=O)CCCCCCCCCCNC(=O)[C@@H]([C@H](C)O)n3cc(C)nn3)CC2)n1	POLI inh inconclusive (no result: Pol beta inh)
Cc1nc2ccc(NC(=O)c3cc([N+](=O)[O-])cc([N+](=O)[O-])c3Cl)cc2s1	POLI inh inconclusive, Pol eta inh inconclusive, WRN helicase inh 10µM
Cc1cc2c(cc1C)N[C@]1(C[C@H]3CCCC(=O)N4CC[C@@H](C1)[C@@H]34)C(=NC1CCCCC1)N2	none (no result: Pol eta inh, Pol beta inh, WRN helicase inh, PI5P4Ka inh)
COc1cccc(C(=O)N2CCOCC2)c1	none
O=C(Nc1nc2c(Cl)cccc2s1)c1ccc([N+](=O)[O-])o1	Pol eta inh 50µM
CC(C)(C)C1CCc2c(sc(NC(=O)C3CC=CCC3C(=O)O)c2C#N)C1 (centres undefined)	Pol eta inh inconclusive, Pol beta inh 71µM
Cc1cccc(N2CC34C=CC(O3)C(C(=O)O)C4C2=O)c1 (centres undefined)	none
